Records with an inconclusive call do not appear. A call without a number means that no potency is given here. Active and inactive are the calls of the source. Calls come from the whole dose curve.
target: Estrogen receptor (Homo sapiens) (UniProt P03372); experiment: qHTS assay to identify small molecule agonists of the estrogen receptor alpha (ER-alpha) signaling pathway in the presence of an antagonist (AID 1259383); conditions: VM7Luc4E2 cells, ERE-luciferase, +ICI-182,780, 22 h; series mostly up to 92.4 µM; note: nearly all actives have a fitted effect of over 15% in size; note: potency is the fitted concentration of half-maximal effect; for activation: top concentration of the series differs between compounds
Procedure, shortened: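 Luciferase luminescence (ONE-Glo, 30min at room temperature) measured in VM7Luc4E2 cells after 22hr compound exposure at 15 concentrations, with 10.0nM ICI-182,780 final present; cells express endogenous ER-alpha and carry four EREs upstream of luciferase.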

Chain of Estrogen receptor (Homo sapiens) (P03372 whole entry, looked up): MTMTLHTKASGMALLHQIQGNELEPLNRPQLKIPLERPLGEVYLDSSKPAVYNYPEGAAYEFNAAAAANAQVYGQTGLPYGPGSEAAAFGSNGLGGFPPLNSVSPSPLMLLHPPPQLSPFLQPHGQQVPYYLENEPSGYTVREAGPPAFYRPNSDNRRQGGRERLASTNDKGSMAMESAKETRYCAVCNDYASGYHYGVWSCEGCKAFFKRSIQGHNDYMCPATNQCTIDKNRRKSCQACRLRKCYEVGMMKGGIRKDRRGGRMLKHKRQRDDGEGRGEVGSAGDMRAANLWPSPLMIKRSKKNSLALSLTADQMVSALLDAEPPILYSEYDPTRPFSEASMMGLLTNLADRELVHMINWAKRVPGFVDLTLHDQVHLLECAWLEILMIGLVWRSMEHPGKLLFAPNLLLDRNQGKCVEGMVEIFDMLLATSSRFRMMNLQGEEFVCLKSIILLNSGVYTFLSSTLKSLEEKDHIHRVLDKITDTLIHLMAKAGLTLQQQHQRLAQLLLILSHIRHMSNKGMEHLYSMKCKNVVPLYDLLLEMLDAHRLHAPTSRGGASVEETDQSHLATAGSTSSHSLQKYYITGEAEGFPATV

| SMILES | Potency | activation |
| --- | --- | --- |
| C[C@]12C=CC(=O)C=C1[C@@H](F)C[C@@H]1[C@@H]2[C@@H](O)C[C@@]2(C)[C@H]1CC[C@]2(O)C(=O)CO | inactive | – |
| CCCCCCCCCCCCCC(=O)OCC | inactive | – |
| CCN1CCN(C(=O)N[C@@H](C(=O)N[C@@H]2C(=O)N3[C@@H]2SC(C)(C)[C@H]3C(=O)O)c2ccccc2)C(=O)C1=O | inactive | – |
| CC(=O)O[C@@H]1CC2C3CCc4cc(OC(=O)c5ccccc5)ccc4C3CCC2(C)[C@H]1OC(C)=O (stereo partly specified) | 0.0473 µM (active) | – |
| CCCCCCCCCCCCCCCCN(C)C | – | 0.651% [at 8.39 µM] (inactive) |
| CC/C=C\CCCCCCCCCCOC(C)=O | inactive | – |
| CCOC(=O)[C@H](CCc1ccccc1)N[C@H]1CS[C@H](c2cccs2)CN(CC(=O)O)C1=O | inactive | – |
| CN(C)CCC[C@@]1(c2ccc(F)cc2)OCc2cc(C#N)ccc21 | inactive | – |
| N=C(N)S(=O)O | inactive | – |
| CCCCN1C(=O)c2ccccc2C1=O | inactive | – |
| CC(C)(O)CCCC1=CCC(C=O)CC1 (stereo unspecified) | inactive | – |
| CCCCOCCCC | inactive | – |
| COc1ccccc1N1CCN(CC(O)COc2cc(OC)c(OC)c(OC)c2)CC1 (stereo unspecified) | inactive | – |
| COCc1nnc(-c2ccc[n+]([O-])c2)n1-c1c(Cl)c(Cl)cc2[nH]c(=O)c(=O)[nH]c12 | inactive | – |
| CC1(C)S[C@@H]2[C@H](NC(=O)Cc3ccccc3)C(=O)N2[C@H]1C(=O)O (tested in a mixture with another compound) | inactive | – |
| CC(C)(C)C(=O)CCc1ccc(Cl)cc1 | inactive | – |
| Cc1ccc(Br)cc1 | inactive | – |
| CC(O)C(CO)C(C)O (stereo unspecified) | inactive | – |
| Nc1cc(S(=O)(=O)O)ccc1O | inactive | – |

| SMILES | Potency | activation |
| --- | --- | --- |
| CCCCC(CC)COC(=O)CC#N (stereo unspecified) | inactive | – |
| COc1cc(S(N)(=O)=O)cc(C(=O)O)c1OC | inactive | – |
| CCN1CCN(C(=O)N[C@@H](C(=O)N[C@@H]2C(=O)N3C(C(=O)O)=C(CSc4nnnn4C)CS[C@H]23)c2ccc(O)cc2)C(=O)C1=O | inactive | – |
| O=C(CCBr)N1CCN(C(=O)CCBr)CC1 | inactive | – |
| CC/C=C\CCOC(=O)c1ccccc1 | inactive | – |
| CCNC(=O)C(C)OC(=O)Nc1ccccc1 (stereo unspecified) | inactive | – |
| CC(=O)c1ccc2ccc3ccccc3c2c1 | inactive | – |
| CN(C)CCc1c[nH]c2ccc(C[C@H]3COC(=O)N3)cc12 | inactive | – |
| C=CCCCCCCCCCCCCCC | – | -0.0008% [at 19 µM] (inactive) |
| COC(=O)c1ccc(C(=O)O)cc1 | inactive | – |
| CCCCCCCCCCCCCCBr | inactive | – |
| CC(C)C[P+](C)(CC(C)C)CC(C)C | inactive | – |
| O=C(O)/C=C(\CC(=O)O)C(=O)O | inactive | – |
| CCC(C)c1nccnc1OC (stereo unspecified) | inactive | – |
| N#CC1(N)CCCCC1 | inactive | – |
| Cc1ccc(OC(=O)CC(C)C)cc1 | inactive | – |
| CCCC(=O)OC | inactive | – |
| CC(CC(=O)Cl)CC(C)(C)C (stereo unspecified) | inactive | – |
| CCC(C)SSC(C)CC (stereo unspecified) | inactive | – |

test system: not listed separately; experiment: qHTS assay to identify small molecule agonists or antagonists of the thyroid stimulating hormone receptor (TSHR) signaling pathway - wild type cell line counter screen (AID 1259384); conditions: HEK293 wild type, cAMP HTRF counter-screen, stronger effect = higher value; series mostly up to 92.4 µM
Procedure, shortened: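 Wild-type HEK293 cells were plated 18 h at 37 C/5% CO2, pin-dosed with compound plus Ro20-1724 medium, held 30 min at room temperature, then given cAMP-d2 and anti-cAMP-cryptate; fluorescence was read after 1 h. Fifteen concentrations, triplicate.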

| SMILES | outcome | cAMP activity change |
| --- | --- | --- |
| C[C@]12C=CC(=O)C=C1[C@@H](F)C[C@@H]1[C@@H]2[C@@H](O)C[C@@]2(C)[C@H]1CC[C@]2(O)C(=O)CO | inactive | – |
| CCCCCCCCCCCCCC(=O)OCC | inactive | – |
| CCN1CCN(C(=O)N[C@@H](C(=O)N[C@@H]2C(=O)N3[C@@H]2SC(C)(C)[C@H]3C(=O)O)c2ccccc2)C(=O)C1=O | inactive | – |
| CC(=O)O[C@@H]1CC2C3CCc4cc(OC(=O)c5ccccc5)ccc4C3CCC2(C)[C@H]1OC(C)=O (stereo partly specified) | inactive | – |
| CCCCCCCCCCCCCCCCN(C)C | – | -1.46% [at 8.39 µM] (inactive) |
| CC/C=C\CCCCCCCCCCOC(C)=O | inactive | – |
| CCOC(=O)[C@H](CCc1ccccc1)N[C@H]1CS[C@H](c2cccs2)CN(CC(=O)O)C1=O | inactive | – |
| CN(C)CCC[C@@]1(c2ccc(F)cc2)OCc2cc(C#N)ccc21 | inactive | – |
| N=C(N)S(=O)O | inactive | – |
| CCCCN1C(=O)c2ccccc2C1=O | inactive | – |
| CC(C)(O)CCCC1=CCC(C=O)CC1 (stereo unspecified) | inactive | – |
| CCCCOCCCC | inactive | – |
| COc1ccccc1N1CCN(CC(O)COc2cc(OC)c(OC)c(OC)c2)CC1 (stereo unspecified) | inactive | – |
| COCc1nnc(-c2ccc[n+]([O-])c2)n1-c1c(Cl)c(Cl)cc2[nH]c(=O)c(=O)[nH]c12 | inactive | – |
| CC1(C)S[C@@H]2[C@H](NC(=O)Cc3ccccc3)C(=O)N2[C@H]1C(=O)O (tested in a mixture with another compound) | inactive | – |
| CC(C)(C)C(=O)CCc1ccc(Cl)cc1 | inactive | – |
| Cc1ccc(Br)cc1 | inactive | – |
| CC(O)C(CO)C(C)O (stereo unspecified) | inactive | – |
| Nc1cc(S(=O)(=O)O)ccc1O | inactive | – |

| SMILES | outcome | cAMP activity change |
| --- | --- | --- |
| CCCCC(CC)COC(=O)CC#N (stereo unspecified) | inactive | – |
| COc1cc(S(N)(=O)=O)cc(C(=O)O)c1OC | inactive | – |
| CCN1CCN(C(=O)N[C@@H](C(=O)N[C@@H]2C(=O)N3C(C(=O)O)=C(CSc4nnnn4C)CS[C@H]23)c2ccc(O)cc2)C(=O)C1=O | inactive | – |
| O=C(CCBr)N1CCN(C(=O)CCBr)CC1 | inactive | – |
| CC/C=C\CCOC(=O)c1ccccc1 | inactive | – |
| CCNC(=O)C(C)OC(=O)Nc1ccccc1 (stereo unspecified) | inactive | – |
| CC(=O)c1ccc2ccc3ccccc3c2c1 | inactive | – |
| CN(C)CCc1c[nH]c2ccc(C[C@H]3COC(=O)N3)cc12 | inactive | – |
| C=CCCCCCCCCCCCCCC | – | 3.16% [at 18.9 µM] (inactive) |
| COC(=O)c1ccc(C(=O)O)cc1 | inactive | – |
| CCCCCCCCCCCCCCBr | inactive | – |
| CC(C)C[P+](C)(CC(C)C)CC(C)C | inactive | – |
| O=C(O)/C=C(\CC(=O)O)C(=O)O | inactive | – |
| CCC(C)c1nccnc1OC (stereo unspecified) | inactive | – |
| N#CC1(N)CCCCC1 | inactive | – |
| Cc1ccc(OC(=O)CC(C)C)cc1 | inactive | – |
| CCCC(=O)OC | inactive | – |
| CC(CC(=O)Cl)CC(C)(C)C (stereo unspecified) | inactive | – |
| CCC(C)SSC(C)CC (stereo unspecified) | inactive | – |

From PubChem BioAssay (Tox21)
